Measured values reported in the supplement of paper PMC9254222.
The full ranking holds about 1,100 compounds; the median of “Wnt reporter firefly/Renilla luciferase ratio relative to plate median” is about 1.1, and the highest 2% start at about 1.6. The full list was thinned out, with the highest values kept by preference.

System: HEK293T (UBE3A T485A transfected, BAR Wnt reporter)
Test: Wnt reporter firefly/Renilla luciferase ratio relative to plate median (fold (linear ratio)); higher = more Wnt/beta-catenin reporter activation
Settings: 24 h
Outline: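 Wnt activity (firefly/Renilla ratio) and cell health (raw Renilla) were read with Dual-Glo luciferase and median-centred plate by plate. HEK293T cells, at 4500 cells/well in white 384-well plates with DMEM plus 10% FBS at 37°C and 5% CO2, carried a transfected BAR firefly luciferase Wnt reporter, TK-Renilla and an expression plasmid. The chemicals were applied by robot at 0.01–100 uM for 24 h, beginning four hours after transfection, and results were averaged across four biological replicates.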

SMILES	Wnt reporter firefly/Renilla luciferase ratio (concentration: 0.1 uM)	Wnt reporter firefly/Renilla luciferase ratio (concentration: 1 uM)	Wnt reporter firefly/Renilla luciferase ratio (concentration: 10 uM)	Wnt reporter firefly/Renilla luciferase ratio (concentration: 100 uM)	Wnt reporter firefly/Renilla luciferase ratio (concentration: 0.01 uM)
C[C@]12C=CC3=C4CCC(=O)C=C4CC[C@H]3[C@@H]1CC[C@@H]2O [17beta-Trenbolone]	1.08	1.18	0.938	0.146	
CN(C)c1ccccc1 [N,N-Dimethylaniline]	1.11	1.11	0.912	1.02	
Clc1ccc(Cl)cc1 [1,4-Dichlorobenzene]	1.45	0.934	1.1	1.39	
Cn1sc(Cl)cc1=O [5-Chloro-2-methyl-3(2H)-isothiazolone]	1.28	1.07	1.07	0.458	
CN1C2CC(OC(=O)C(CO)c3ccccc3)CC1C1OC12 (stereo unspecified) [Scopolamine]	1.56	1.15	1.24	1.26	1.61
CCCC(=NOCC)C1=C(O)CC(CC(C)SCC)CC1=O (stereo unspecified) [Sethoxydim]	1.07	1.15	1.2	0.758	1.27
Nc1c(Cl)cc([N+](=O)[O-])cc1Cl [Dicloran]	1.64	0.962	1.29	0.345	1.85
O=C(O)c1c(Cl)ccc2cc(Cl)cnc12 [Quinclorac]	1.3	1.14	1.14	1.58	1.38
CCOc1nc(F)cc2nc(S(=O)(=O)Nc3c(Cl)cccc3Cl)nn12 [Diclosulam]	1.38	0.954	1.05	0.892	1.4
Cc1ccc(N)cc1 [4-Methylaniline]	1.14	1.18	1.34	1.79	
O=[N+]([O-])c1ccc(Cl)c(Cl)c1 [3,4-Dichloronitrobenzene]	1.21	1.14	1.29	1.54	
O=C(O)CNCP(=O)(O)O [Glyphosate]	1.38	1.39	1.04	1.75	1.29
CCON=C(CC)C1=C(O)CC(c2c(C)cc(C)cc2C)CC1=O (stereo unspecified) [Tralkoxydim]	1.54	1.03	1.05	0.67	1.14
CCC(=O)Nc1ccc(Cl)c(Cl)c1 [Propanil]	1.71	0.955	1.25	0.294	1.31
O=P(OC(CCl)CCl)(OC(CCl)CCl)OC(CCl)CCl	1.19	0.764	1.31	0.44	
CCc1nn(C)c(C(=O)NCc2ccc(C(C)(C)C)cc2)c1Cl [Tebufenpyrad]	0.632	0.279	0.218	0.51	0.583
O=C(O)C(F)(F)C(F)(F)C(F)(F)C(F)(F)C(F)(F)F	1.16	1.48	1.38	2.14	
COS(C)(=O)=O [Methyl methanesulfonate]	0.999	0.797	1.14	1.24	
CN(C)C(=S)[S-].[Na+] [Sodium dimethyldithiocarbamate]	1.22	0.816	0.751	0.926	
CCc1cccc(CC)c1N(COC)C(=O)CCl [Alachlor]	0.977	0.938	0.799	0.366	0.923
O=C(O)C(F)(F)C(F)(F)C(F)(F)C(F)(F)C(F)(F)C(F)(F)C(F)(F)C(F)(F)F	1.29	0.95	1.12	0.369	
CCN(CC)CCO [N,N-Diethylethanolamine]	1.01	1.07	0.956	1.44	

SMILES	Wnt reporter firefly/Renilla luciferase ratio (concentration: 0.1 uM)	Wnt reporter firefly/Renilla luciferase ratio (concentration: 1 uM)	Wnt reporter firefly/Renilla luciferase ratio (concentration: 10 uM)	Wnt reporter firefly/Renilla luciferase ratio (concentration: 100 uM)	Wnt reporter firefly/Renilla luciferase ratio (concentration: 0.01 uM)
O=C(O)C(F)(F)C(F)(F)C(F)(F)C(F)(F)C(F)(F)C(F)(F)C(F)(F)C(F)(F)C(F)(F)F	0.93	1.14	1.04	1.19	
O=C(O)c1nc(Cl)ccc1Cl [Clopyralid]	1.81	1.02	0.988	1.12	1.17
Nc1ccc(-c2ccc(N)cc2)cc1 [Benzidine]	1.22	1.11	1.23	0.579	
CCC(=NOC/C=C/Cl)C1=C(O)CC(C2CCOCC2)CC1=O (stereo unspecified) [Tepraloxydim]	0.79	1.12	1.08	1.18	0.655
O=C(O)C(F)(F)C(F)(F)C(F)(F)C(F)(F)C(F)(F)C(F)(F)F [Perfluoroheptanoic acid]	0.82	1.02	0.932	0.483	
CCOC(=O)C(C)OC(=O)c1cc(Oc2ccc(C(F)(F)F)cc2Cl)ccc1[N+](=O)[O-] (stereo not drawn) [Lactofen]	1.3	1.14	1.16	0.261	1.04
COC(=O)N(C(=O)N1CO[C@@]2(C(=O)OC)Cc3cc(Cl)ccc3C2=N1)c1ccc(OC(F)(F)F)cc1 [Indoxacarb]	0.96	1.2	0.895	0.242	0.92
CCOP(=O)(SC(C)CC)N1CCSC1=O (stereo unspecified) [Fosthiazate]	0.761	0.922	1.5	0.772	0.839
CC1(C)C(C=C(Cl)Cl)C1C(=O)OC(C#N)c1cccc(Oc2ccccc2)c1 (stereo unspecified) [Cypermethrin]	1.14	1.06	0.991	0.601	1.02
CC(Cl)(Cl)C(=O)O [Dalapon]	1.05	1.18	1.08	1.25	
CC(C)(C)c1ccc(O)cc1 [4-tert-Butylphenol]	0.97	1.1	0.863	1.21	
[Cl-].[Cl-].[Hg+2] [Mercuric chloride]	1.21	1.07	1.69		
Nc1ccc(Cl)cc1N [4-Chloro-1,2-diaminobenzene]	1.1	1.03	0.852		
O=[N+]([O-])c1ccc(Cl)cc1 [1-Chloro-4-nitrobenzene]	1.04	1.2	1.02	1.38	
CNC(=O)CSP(=S)(OC)OC [Dimethoate]	0.993	1.02	1.02	1.1	0.95
CCCCc1ccccc1 [Butylbenzene]	0.995	1.31	1.01	0.948	
COP(=O)(OC)O/C(C)=C/C(=O)N(C)C [Dicrotophos]	1.12	1.1	0.957	1.09	1.29
CCC(C)c1cc([N+](=O)[O-])cc([N+](=O)[O-])c1O (stereo unspecified) [Dinoseb]	0.797	0.806	0.929		
CCCCCCCCCC(CC)c1ccc(S(=O)(=O)O)cc1.OCCN(CCO)CCO (stereo unspecified) [Dodecylbenzene sulfonate triethanolamine(1:1)]	1.13	1.29	1.13	1.01	
ClC1=C(Cl)[C@]2(Cl)[C@H]3[C@H]([C@@H]4C=C[C@H]3C4)[C@@]1(Cl)C2(Cl)Cl [Aldrin]	1.2	0.895	1.15	1.43	
CC(Oc1ccc(Cl)cc1Cl)C(=O)O (stereo unspecified) [Dichlorprop]	1.21	1.22	1.24	1.32	1.16
O=[N+]([O-])C(Br)(CO)CO [Bronopol]	1.17	1.15	1.07		

SMILES	Wnt reporter firefly/Renilla luciferase ratio (concentration: 0.1 uM)	Wnt reporter firefly/Renilla luciferase ratio (concentration: 1 uM)	Wnt reporter firefly/Renilla luciferase ratio (concentration: 10 uM)	Wnt reporter firefly/Renilla luciferase ratio (concentration: 100 uM)	Wnt reporter firefly/Renilla luciferase ratio (concentration: 0.01 uM)
c1cc2ccc3cccc4ccc(c1)c2c34 [Pyrene]	1.09	0.96	1.05	0.354	
COP(=S)(OC)SCN1C(=O)c2ccccc2C1=O [Phosmet]	1.07	0.925	1.47	1.65	
COC(=O)C(C)Oc1ccc(Oc2ccc(Cl)cc2Cl)cc1 (stereo unspecified) [Diclofop-methyl]	1.28	1.98	1.27	1.29	1.1
Nc1c(Cl)c(Cl)nc(C(=O)O)c1Cl [Picloram]	1.47	1	1.13	1.28	0.972
CCCCCCCc1ccc(O)cc1 [4-Heptylphenol]	0.655	0.978	1.2	1.01	
CNC(=S)[S-].O.O.O.[Na+] [Metam-sodium hydrate]	0.921	0.977	1.06	1.1	0.905
Cc1c(COC(=O)[C@H]2[C@@H](/C=C(\Cl)C(F)(F)F)C2(C)C)cccc1-c1ccccc1 [Bifenthrin]	1.35	1.11	0.982	0.325	0.843
CNC(=O)Oc1cccc2c1OC(C)(C)O2 [Bendiocarb]	1.17	1.01	0.983	1.38	1.3
Nc1nc(N)nc(NC2CC2)n1 [Cyromazine]	1.18	0.955	1.02	1.22	1.01
c1ccc2c(c1)Nc1ccccc1S2 [Phenothiazine]	1.08	1.01	0.726	0.188	
Nc1ccc2ccccc2c1 [2-Naphthylamine]	0.991	0.869	0.998	0.629	
Oc1c(Cl)cc(Cl)cc1Cl [2,4,6-Trichlorophenol]	0.821	1.09	1.37	0.524	
CN(C)C(=O)Nc1ccc(Cl)cc1 [Monuron]	0.888	0.901	1.09	1.04	
C=CCc1ccc2c(c1)OCO2 [Safrole]	1.26	1.37	0.895	1.23	
CC(C)(C)c1ccccc1O [2-tert-Butylphenol]	1.53	1.54	1.25	0.813	
C[C@]12CCC(=O)C=C1CC[C@@H]1[C@@H]2CC[C@]2(C)C(=O)CC[C@@H]12 [4-Androstene-3,17-dione]	1.04	1.01	1.12	0.219	
CC(C)Oc1cccc(NC(=O)c2ccccc2C(F)(F)F)c1 [Flutolanil]	0.79	1.01	0.768	0.559	0.682
COc1cnc(OC)n2nc(NS(=O)(=O)c3c(OCC(F)F)cccc3C(F)(F)F)nc12 [Penoxsulam]	1.09	1.29	1.38	1.75	1.12
N#Cc1c[nH]cc1-c1cccc2c1OC(F)(F)O2 [Fludioxonil]	0.842	0.847	1.04	0.858	0.759
O=C(O)C(F)(F)C(F)(F)C(F)(F)C(F)(F)C(F)(F)C(F)(F)C(F)(F)F	1.71	1.19	1.41	1.46	1.29
